# Legend:
# Assay in all cases: DAPPL (digital affinity profiling via proximity ligation, sequencing); 10 mM Tris-HCl pH 7.5, 50 mM NaCl, 1 mM DTT, 4% glycerol, room temperature, 30 min; GST-TFs on glutathione beads, 16-mer random dsDNA library, 0.1% formaldehyde crosslink after washing; high values mean tight binding
# FLI1 = target: T1, FLI1 (Homo sapiens, UniProt Q01543 1-452); details: protein: recombinant; tags: N-terminal GST; dsDNA, one strand shown
# T1 sequence: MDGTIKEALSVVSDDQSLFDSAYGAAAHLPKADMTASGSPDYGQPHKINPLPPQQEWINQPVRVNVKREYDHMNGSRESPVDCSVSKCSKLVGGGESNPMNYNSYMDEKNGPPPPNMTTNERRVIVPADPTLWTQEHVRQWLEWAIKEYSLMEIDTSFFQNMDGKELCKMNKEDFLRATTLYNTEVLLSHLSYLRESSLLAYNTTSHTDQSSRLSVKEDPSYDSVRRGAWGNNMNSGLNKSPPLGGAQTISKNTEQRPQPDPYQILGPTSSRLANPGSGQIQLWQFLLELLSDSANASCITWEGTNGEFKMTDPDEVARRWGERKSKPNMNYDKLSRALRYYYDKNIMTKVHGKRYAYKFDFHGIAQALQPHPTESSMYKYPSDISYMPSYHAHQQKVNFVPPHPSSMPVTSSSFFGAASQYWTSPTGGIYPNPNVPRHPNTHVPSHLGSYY
# In short: (§1)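 After expression in yeast as GST fusions, human transcription factors were bound to glutathione beads, DNA-barcoded and mixed with a tag-only sample. The pools were incubated with 200 nmole of a 16-mer random double-stranded DNA library in Tris/NaCl/DTT/glycerol buffer (30 min, room temperature), washed and crosslinked with 0.1% formaldehyde. Proximity ligation with BsaI/T4 ligase ran for 1 h at 37 °C, before PCR amplification and sequencing on an Illumina NextSeq500. Binding signal is a hexamer's read frequency for a factor divided by its frequency for the tag-only sample.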
# ELK1 = target: T2, ELK1 (Homo sapiens, UniProt P19419 1-428); details: protein: recombinant; tags: N-terminal GST; dsDNA, one strand shown
# T2 sequence: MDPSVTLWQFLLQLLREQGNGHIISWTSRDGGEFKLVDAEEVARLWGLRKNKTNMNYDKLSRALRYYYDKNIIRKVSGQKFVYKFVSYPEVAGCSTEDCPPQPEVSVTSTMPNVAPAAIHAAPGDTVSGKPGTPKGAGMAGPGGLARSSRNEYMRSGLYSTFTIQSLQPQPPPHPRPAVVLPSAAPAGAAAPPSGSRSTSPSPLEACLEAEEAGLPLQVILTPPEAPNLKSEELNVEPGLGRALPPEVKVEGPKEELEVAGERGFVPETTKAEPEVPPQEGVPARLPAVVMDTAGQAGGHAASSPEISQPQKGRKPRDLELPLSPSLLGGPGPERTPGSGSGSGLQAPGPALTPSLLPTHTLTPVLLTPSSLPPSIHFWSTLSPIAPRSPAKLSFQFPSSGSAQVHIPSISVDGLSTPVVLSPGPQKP
# In short: as §1
# GABPA = target: T3, GABPA (Homo sapiens, UniProt Q06546 1-454); details: protein: recombinant; tags: N-terminal GST; dsDNA, one strand shown
# T3 sequence: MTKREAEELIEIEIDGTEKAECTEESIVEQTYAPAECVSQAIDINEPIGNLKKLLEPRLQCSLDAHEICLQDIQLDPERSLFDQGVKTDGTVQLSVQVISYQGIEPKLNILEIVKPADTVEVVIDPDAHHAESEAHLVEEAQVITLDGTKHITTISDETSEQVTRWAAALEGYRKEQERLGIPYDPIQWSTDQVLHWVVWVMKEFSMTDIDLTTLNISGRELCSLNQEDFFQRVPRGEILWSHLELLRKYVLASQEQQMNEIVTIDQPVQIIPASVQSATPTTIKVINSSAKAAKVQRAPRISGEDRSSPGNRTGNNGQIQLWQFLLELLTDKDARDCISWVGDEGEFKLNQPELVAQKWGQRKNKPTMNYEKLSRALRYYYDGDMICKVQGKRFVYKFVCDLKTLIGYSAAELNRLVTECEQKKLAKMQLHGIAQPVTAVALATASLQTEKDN
# In short: as §1
# ERG = target: T4, ERG (Homo sapiens, UniProt P11308 1-479); details: protein: recombinant; tags: N-terminal GST; dsDNA, one strand shown
# T4 sequence: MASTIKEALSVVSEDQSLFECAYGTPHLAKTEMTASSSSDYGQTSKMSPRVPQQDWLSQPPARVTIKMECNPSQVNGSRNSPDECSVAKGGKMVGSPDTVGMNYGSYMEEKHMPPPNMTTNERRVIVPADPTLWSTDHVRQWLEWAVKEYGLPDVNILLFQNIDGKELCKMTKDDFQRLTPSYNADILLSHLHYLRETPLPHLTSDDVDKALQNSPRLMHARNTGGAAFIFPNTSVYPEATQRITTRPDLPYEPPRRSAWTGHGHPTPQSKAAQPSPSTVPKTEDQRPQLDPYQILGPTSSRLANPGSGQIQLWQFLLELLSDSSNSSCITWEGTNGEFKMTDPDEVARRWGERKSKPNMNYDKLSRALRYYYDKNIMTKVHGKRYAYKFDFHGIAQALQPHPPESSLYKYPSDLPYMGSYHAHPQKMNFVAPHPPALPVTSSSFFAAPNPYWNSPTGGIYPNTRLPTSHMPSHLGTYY
# In short: as §1
# ELF1 = ELF1 (Homo sapiens, UniProt P32519 1-619); details: protein: recombinant; tags: N-terminal GST; dsDNA, one strand shown
# Sequence of ELF1 (P32519 whole entry): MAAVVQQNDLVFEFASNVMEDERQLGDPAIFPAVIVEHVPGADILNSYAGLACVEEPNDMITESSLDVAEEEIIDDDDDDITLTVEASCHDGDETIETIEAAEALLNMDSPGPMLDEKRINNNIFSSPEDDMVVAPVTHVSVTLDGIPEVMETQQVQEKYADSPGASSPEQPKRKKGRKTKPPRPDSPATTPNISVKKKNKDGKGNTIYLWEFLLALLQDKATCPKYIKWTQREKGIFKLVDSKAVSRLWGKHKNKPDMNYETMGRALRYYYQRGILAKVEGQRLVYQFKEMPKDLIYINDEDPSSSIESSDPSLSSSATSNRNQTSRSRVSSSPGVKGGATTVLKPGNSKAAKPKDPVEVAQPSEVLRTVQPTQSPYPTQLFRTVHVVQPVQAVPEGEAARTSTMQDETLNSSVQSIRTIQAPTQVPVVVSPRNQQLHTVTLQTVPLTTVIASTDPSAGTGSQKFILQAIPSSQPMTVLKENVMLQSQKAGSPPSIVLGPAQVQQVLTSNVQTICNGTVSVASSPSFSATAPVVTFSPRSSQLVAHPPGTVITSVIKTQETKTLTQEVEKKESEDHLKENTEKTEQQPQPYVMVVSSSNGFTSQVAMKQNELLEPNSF
# In short: as §1
# EHF = target: T5, EHF (Homo sapiens, UniProt Q9NZC4 1-300); details: protein: recombinant; tags: N-terminal GST; dsDNA, one strand shown
# T5 sequence: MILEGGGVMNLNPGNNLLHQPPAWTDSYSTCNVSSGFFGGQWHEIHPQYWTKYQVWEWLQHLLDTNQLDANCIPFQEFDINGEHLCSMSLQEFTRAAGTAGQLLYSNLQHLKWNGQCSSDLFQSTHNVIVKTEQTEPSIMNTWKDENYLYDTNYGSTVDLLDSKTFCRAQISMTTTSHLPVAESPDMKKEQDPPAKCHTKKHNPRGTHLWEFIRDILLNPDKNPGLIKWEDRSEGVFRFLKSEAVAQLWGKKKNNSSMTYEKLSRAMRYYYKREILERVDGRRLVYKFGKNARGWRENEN
# In short: as §1
# SPI1 = SPI1 (Homo sapiens, UniProt P17947 1-270); details: protein: recombinant; tags: N-terminal GST; dsDNA, one strand shown
# In short: as §1
# SPIB = SPIB (Homo sapiens, UniProt Q01892 1-262); details: protein: recombinant; tags: N-terminal GST; dsDNA, one strand shown
# Sequence of SPIB (Q01892 whole entry): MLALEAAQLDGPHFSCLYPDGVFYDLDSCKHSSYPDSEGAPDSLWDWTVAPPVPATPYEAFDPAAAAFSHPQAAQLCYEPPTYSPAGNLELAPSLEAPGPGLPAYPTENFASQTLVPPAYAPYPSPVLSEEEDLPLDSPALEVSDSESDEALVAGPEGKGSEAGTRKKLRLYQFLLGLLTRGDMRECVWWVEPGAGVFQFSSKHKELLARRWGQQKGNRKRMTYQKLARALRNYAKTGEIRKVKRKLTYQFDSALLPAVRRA
# In short: as §1
# ELK3 = target: T6, ELK3 (Homo sapiens, UniProt P41970 1-407); details: protein: recombinant; tags: N-terminal GST; dsDNA, one strand shown
# T6 sequence: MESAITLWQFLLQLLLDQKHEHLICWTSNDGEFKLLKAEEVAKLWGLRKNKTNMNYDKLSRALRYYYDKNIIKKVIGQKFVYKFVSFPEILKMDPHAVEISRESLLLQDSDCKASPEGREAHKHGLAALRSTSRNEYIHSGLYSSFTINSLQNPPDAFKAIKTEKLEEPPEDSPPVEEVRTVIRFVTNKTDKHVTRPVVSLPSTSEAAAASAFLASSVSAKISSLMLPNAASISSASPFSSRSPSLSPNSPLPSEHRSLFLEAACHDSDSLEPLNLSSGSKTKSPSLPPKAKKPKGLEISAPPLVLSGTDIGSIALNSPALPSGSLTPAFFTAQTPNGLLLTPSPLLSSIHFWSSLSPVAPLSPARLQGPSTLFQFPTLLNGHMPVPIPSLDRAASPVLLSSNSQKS
# In short: as §1
# FEV = target: T7, FEV (Homo sapiens, UniProt Q99581 1-238); details: protein: recombinant; tags: N-terminal GST; dsDNA, one strand shown
# T7 sequence: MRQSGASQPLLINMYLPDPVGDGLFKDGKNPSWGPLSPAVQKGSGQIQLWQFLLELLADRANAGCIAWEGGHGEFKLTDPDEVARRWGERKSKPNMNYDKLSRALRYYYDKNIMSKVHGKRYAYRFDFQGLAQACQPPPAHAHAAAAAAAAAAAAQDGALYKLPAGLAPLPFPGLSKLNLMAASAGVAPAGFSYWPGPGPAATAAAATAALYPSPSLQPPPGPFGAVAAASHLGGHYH
# In short: as §1
# ETV5 = ETV5 (Homo sapiens, UniProt P41161 1-510); details: protein: recombinant; tags: N-terminal GST; dsDNA, one strand shown
# Sequence of ETV5 (P41161 whole entry): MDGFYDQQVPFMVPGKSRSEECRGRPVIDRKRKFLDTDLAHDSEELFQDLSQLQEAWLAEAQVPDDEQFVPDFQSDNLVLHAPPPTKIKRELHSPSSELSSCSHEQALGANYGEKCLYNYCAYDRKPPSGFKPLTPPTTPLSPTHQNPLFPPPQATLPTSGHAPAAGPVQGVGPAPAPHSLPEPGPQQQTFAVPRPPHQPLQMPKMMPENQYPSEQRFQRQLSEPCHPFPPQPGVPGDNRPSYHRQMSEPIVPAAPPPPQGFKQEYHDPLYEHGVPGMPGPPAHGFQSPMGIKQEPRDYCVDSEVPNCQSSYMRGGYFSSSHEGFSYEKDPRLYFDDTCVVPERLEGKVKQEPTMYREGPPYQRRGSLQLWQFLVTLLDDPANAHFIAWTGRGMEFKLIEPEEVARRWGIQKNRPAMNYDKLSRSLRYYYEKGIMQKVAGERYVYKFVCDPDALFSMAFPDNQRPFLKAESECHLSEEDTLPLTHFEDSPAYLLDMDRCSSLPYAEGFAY
# In short: as §1
# HSF1 = HSF1 (Homo sapiens, UniProt Q00613 1-529); details: protein: recombinant; tags: N-terminal GST; chain copies: 3; dsDNA, one strand shown
# Sequence of HSF1 (Q00613 whole entry): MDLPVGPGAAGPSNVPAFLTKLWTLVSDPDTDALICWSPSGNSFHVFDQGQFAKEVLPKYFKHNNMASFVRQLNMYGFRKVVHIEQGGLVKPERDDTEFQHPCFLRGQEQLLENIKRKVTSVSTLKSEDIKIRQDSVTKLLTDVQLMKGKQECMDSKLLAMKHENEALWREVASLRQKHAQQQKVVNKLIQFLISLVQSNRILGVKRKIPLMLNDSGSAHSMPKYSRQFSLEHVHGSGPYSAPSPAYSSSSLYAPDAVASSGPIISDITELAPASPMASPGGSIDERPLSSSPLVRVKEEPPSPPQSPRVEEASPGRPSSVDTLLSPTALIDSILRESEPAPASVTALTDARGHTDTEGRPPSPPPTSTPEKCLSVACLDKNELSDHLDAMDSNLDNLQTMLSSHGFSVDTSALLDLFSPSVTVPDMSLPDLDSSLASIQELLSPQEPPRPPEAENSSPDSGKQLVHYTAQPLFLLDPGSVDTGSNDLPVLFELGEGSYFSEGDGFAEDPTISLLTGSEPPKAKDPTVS
# In short: as §1
# SPIC = target: T8, SPIC (Homo sapiens, UniProt Q8N5J4 1-248); details: protein: recombinant; tags: N-terminal GST; dsDNA, one strand shown
# T8 sequence: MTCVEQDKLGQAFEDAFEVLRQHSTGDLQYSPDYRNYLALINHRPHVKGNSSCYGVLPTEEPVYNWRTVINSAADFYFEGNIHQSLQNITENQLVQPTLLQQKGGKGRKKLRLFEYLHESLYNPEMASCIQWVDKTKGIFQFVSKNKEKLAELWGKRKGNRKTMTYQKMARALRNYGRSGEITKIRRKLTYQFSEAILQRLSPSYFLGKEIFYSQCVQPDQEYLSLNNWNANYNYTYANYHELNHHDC
# In short: as §1
# ELF4 = ELF4 (Homo sapiens, UniProt Q99607 1-663); details: protein: recombinant; tags: N-terminal GST; dsDNA, one strand shown
# Sequence of ELF4 (Q99607 whole entry): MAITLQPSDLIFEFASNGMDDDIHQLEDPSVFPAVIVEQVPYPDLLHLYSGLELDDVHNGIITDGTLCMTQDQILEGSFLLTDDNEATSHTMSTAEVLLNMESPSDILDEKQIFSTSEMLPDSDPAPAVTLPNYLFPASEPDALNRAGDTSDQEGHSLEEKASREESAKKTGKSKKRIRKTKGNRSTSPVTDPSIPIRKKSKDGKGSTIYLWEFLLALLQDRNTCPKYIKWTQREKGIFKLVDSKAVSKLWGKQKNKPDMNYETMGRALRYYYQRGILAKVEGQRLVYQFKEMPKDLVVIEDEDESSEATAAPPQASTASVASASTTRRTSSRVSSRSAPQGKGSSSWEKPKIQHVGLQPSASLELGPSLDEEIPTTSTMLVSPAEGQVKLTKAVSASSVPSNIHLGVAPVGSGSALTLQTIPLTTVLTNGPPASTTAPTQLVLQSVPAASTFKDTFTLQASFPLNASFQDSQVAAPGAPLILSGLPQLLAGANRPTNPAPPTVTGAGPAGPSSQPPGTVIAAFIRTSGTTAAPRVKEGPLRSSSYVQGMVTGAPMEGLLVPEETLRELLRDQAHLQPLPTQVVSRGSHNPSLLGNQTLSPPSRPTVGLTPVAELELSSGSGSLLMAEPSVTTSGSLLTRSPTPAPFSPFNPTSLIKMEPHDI
# In short: as §1
# ELK4 = target: T9, ELK4 (Homo sapiens, UniProt P28324-2 1-405); details: protein: recombinant; tags: N-terminal GST; dsDNA, one strand shown
# T9 sequence: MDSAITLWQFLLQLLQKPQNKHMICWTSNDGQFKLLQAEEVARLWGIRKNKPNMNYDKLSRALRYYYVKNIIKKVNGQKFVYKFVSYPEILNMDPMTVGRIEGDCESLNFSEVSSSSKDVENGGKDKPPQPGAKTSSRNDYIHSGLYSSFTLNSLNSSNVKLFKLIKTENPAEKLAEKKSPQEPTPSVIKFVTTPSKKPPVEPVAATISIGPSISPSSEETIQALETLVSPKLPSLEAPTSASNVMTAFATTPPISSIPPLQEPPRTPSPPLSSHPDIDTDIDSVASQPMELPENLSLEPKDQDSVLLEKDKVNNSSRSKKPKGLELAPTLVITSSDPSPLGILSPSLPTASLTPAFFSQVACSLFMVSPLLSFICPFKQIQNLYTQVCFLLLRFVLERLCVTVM
# In short: as §1
# ETV2 = target: T10, ETV2 (Homo sapiens, UniProt O00321 1-342); details: protein: recombinant; tags: N-terminal GST; dsDNA, one strand shown
# T10 sequence: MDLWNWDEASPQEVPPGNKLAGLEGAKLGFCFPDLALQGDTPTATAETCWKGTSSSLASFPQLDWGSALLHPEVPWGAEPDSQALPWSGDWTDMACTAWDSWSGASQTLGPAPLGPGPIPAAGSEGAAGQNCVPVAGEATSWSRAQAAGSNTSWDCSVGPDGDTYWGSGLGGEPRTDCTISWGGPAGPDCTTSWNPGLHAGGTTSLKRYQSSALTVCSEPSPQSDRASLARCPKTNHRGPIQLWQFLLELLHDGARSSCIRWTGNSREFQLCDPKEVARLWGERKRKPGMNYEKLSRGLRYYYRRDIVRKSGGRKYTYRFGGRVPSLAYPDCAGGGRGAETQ
# In short: as §1
# ELF3 = target: T11, ELF3 (Homo sapiens, UniProt P78545 1-371); details: protein: recombinant; tags: N-terminal GST; dsDNA, one strand shown
# T11 sequence: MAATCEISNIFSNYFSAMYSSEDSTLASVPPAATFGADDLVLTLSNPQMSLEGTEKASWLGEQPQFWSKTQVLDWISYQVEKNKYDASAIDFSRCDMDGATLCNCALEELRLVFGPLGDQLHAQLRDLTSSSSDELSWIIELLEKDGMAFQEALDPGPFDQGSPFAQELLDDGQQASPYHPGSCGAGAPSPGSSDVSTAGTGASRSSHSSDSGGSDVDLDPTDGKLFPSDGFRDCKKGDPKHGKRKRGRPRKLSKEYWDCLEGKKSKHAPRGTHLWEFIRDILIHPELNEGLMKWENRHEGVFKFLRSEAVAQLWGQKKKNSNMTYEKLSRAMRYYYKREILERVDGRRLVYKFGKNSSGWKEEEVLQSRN
# In short: as §1
# CRX = CRX (Homo sapiens, UniProt O43186 1-299); details: protein: recombinant; tags: N-terminal GST; dsDNA, one strand shown
# Sequence of CRX (O43186 whole entry): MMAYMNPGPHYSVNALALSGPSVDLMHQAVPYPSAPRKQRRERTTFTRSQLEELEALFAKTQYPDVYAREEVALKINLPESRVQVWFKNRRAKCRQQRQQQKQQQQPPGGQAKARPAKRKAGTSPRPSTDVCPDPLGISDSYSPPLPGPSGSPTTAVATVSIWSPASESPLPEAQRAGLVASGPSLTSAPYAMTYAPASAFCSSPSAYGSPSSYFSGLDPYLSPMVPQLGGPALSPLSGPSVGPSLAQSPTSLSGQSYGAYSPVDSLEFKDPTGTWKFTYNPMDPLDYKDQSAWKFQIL
# In short: as §1
# ETV1 = ETV1 (Homo sapiens, UniProt P50549 1-477); details: protein: recombinant; tags: N-terminal GST; dsDNA, one strand shown
# Sequence of ETV1 (P50549 whole entry): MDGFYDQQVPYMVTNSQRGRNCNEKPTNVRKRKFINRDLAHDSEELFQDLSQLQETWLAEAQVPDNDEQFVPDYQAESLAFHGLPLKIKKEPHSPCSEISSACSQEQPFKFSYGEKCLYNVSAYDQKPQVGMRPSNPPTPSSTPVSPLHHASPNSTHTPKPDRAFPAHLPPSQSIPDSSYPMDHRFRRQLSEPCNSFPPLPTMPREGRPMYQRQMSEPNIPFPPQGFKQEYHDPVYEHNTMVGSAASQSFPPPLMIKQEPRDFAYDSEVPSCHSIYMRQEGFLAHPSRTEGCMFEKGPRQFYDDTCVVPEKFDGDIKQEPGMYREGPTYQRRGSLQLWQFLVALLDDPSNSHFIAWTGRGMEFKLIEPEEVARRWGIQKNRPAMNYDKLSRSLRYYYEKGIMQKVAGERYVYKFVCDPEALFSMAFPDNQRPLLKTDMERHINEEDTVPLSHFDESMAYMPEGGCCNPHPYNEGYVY
# In short: as §1
sequence,measurement,setting,value
CGCCTA,binding signal,FLI1,"1.17 fold enrichment (6-mer frequency, TF over GST control)"
same,binding signal,ELK1,"1.19 fold enrichment (6-mer frequency, TF over GST control)"
same,binding signal,GABPA,"1.15 fold enrichment (6-mer frequency, TF over GST control)"
same,binding signal,ERG,"1.14 fold enrichment (6-mer frequency, TF over GST control)"
same,binding signal,ELF1,"1.16 fold enrichment (6-mer frequency, TF over GST control)"
same,binding signal,EHF,"1.23 fold enrichment (6-mer frequency, TF over GST control)"
same,binding signal,SPI1,"1.13 fold enrichment (6-mer frequency, TF over GST control)"
same,binding signal,SPIB,"1.22 fold enrichment (6-mer frequency, TF over GST control)"
same,binding signal,ELK3,"1.24 fold enrichment (6-mer frequency, TF over GST control)"
same,binding signal,FEV,"1.11 fold enrichment (6-mer frequency, TF over GST control)"
same,binding signal,ETV5,"1.18 fold enrichment (6-mer frequency, TF over GST control)"
same,binding signal,HSF1,"1.15 fold enrichment (6-mer frequency, TF over GST control)"
same,binding signal,SPIC,"1.36 fold enrichment (6-mer frequency, TF over GST control)"
same,binding signal,ELF4,"1.12 fold enrichment (6-mer frequency, TF over GST control)"
same,binding signal,ELK4,"1.28 fold enrichment (6-mer frequency, TF over GST control)"
same,binding signal,ETV2,"1.13 fold enrichment (6-mer frequency, TF over GST control)"
same,binding signal,ELF3,"1.06 fold enrichment (6-mer frequency, TF over GST control)"
same,binding signal,CRX,"1.18 fold enrichment (6-mer frequency, TF over GST control)"
same,binding signal,ETV1,"1.12 fold enrichment (6-mer frequency, TF over GST control)"

# — paper PMC7862700, “An all-to-all approach to the identification of sequence-specific readers for epigenetic DNA modifications on cytosine”
